Test results published in PubChem BioAssay (EPA / NIEHS).
Results filed as inconclusive are left out. Calls of active or inactive are those of the source. Rule for the calls: active = hit-call score of the fitted dose curve at least 0.9, where 1 is the maximum; inconclusive = response in the unintended direction; inactive = score below 0.9.

How the values were obtained:
[1] = LTEA_HepaRG_LDH_cytotoxicity: Cytotoxicity Assessment in the Life Technologies and Expression Analysis (LTEA) Assay (AID 2283563);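 for AC50: LDH activity released into spent culture medium as a marker of cell death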
Outline: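 Differentiated human HepaRG cells, plated 48 h beforehand, were switched to serum-free induction medium and exposed for 48 h to eight half-log concentrations (top 100 uM) in 0.5% DMSO. LDH was measured in spent medium; activity was fitted relative to DMSO vehicle.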

[2] = TOX21_p53_BLA_p2_viability: Viability Assessment in the Tox21 HCT-116 p53 Agonism Beta-lactamase Assay, Phase 2 (AID 2283591);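 note: compound exposure lasted 16 h at 37 °C; actives lower the ATP signal meaning cytotoxicity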
Outline: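 HCT116 p53-bla cells, 4000/well, dosed after 5 h plating (217-fold dilution of DMSO stocks) and incubated 16 h at 37C. Viability taken as cellular ATP by CellTiter-Glo luminescence after 30 min RT; signal loss marks cytotoxicity.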

[3] = TOX21_p53_BLA_p3_viability: Viability Assessment in the Tox21 HCT-116 p53 Agonism Beta-lactamase Assay, Phase 3 (AID 2283593);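 note: cells exposed to compound for 16 h before reading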
Outline: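 HCT116 cells, 4000/well, dosed 5 h after plating by pin transfer (217-fold dilution from DMSO stock) and incubated 16 h at 37C, 5% CO2. Viability read as ATP luminescence with CellTiter-Glo after 30 min at room temperature.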

[4] = TOX21_p53_BLA_p4_viability: Viability Assessment in the Tox21 HCT-116 p53 Agonism Beta-lactamase Assay, Phase 4 (AID 2283597);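 note: hits lower the luminescence signal meaning cytotoxicity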
Outline: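 Cytotoxicity was inferred from loss of CellTiter-Glo luminescence. HCT116 cells had been dosed with compounds after 5 h plating, incubated 16 h at 37C and 5% CO2, and exposed to the CCF4-AM substrate for 2 h.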

[5] = molecular target: Cellular tumor antigen p53 (Homo sapiens) (UniProt P04637); assay: TOX21_p53_BLA_p4_ratio: Tox21 HCT-116 p53 Agonism Beta-lactamase Assay, Ratio, Phase 4 (AID 2283601)
Outline: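 HCT-116 p53 beta-lactamase reporter cells (4000/well) preincubated 5 h, then compound (217-fold dilution of DMSO stock) for 16 h at 37C. CCF4-AM substrate added 2 h at room temperature; 460/530 nm emission ratio fitted upward versus DMSO.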

[6] = Tanguay_ZF_120hpf_MORT_legacy: (Legacy) Oregon State University Tanguay Lab 120 Hour Post-fertilization zebrafish Assay for Mortality (AID 2283633);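 for AC50: fitted as increase in binary mortality versus DMSO negative control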
Outline: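 Dechorionated Tropical 5D wild-type zebrafish embryos, one per well from 6 hpf, were statically exposed at 28C in the dark until 120 hpf (0.64% DMSO final). Mortality was scored as present/absent by brightfield microscopy, fitted positively versus DMSO.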

[7] = Tanguay_ZF_120hpf_YSE_legacy: (Legacy) Oregon State University Tanguay Lab 120 Hour Post-fertilization zebrafish Assay for Yolk Sac Edema (AID 2283634);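 for AC50: actives raise the incidence of yolk sac edema above the DMSO baseline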
Outline: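 Tropical 5D wild-type embryos, dechorionated with pronase at 4 hpf, were exposed singly from 6 hpf to 120 hpf under static, sealed, dark conditions at 28C with 0.64% DMSO final. Yolk sac edema was scored present/absent by brightfield microscopy.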

[8] = Tanguay_ZF_120hpf_AXIS_legacy: (Legacy) Oregon State University Tanguay Lab 120 Hour Post-fertilization zebrafish Assay for Body Axis Malformation (AID 2283635);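 for AC50: potency for an increased fraction of larvae scored with body axis malformation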
Outline: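 Tropical 5D wild-type zebrafish embryos, dechorionated with pronase at 4 hpf, were placed singly in wells at 6 hpf and exposed statically to test chemical (0.64% DMSO final) at 28C until 120 hpf, then scored by brightfield for body axis defects.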

[9] = Tanguay_ZF_120hpf_EYE_legacy: (Legacy) Oregon State University Tanguay Lab 120 Hour Post-fertilization zebrafish Assay for Eye Malformation (AID 2283636);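 note: binary presence or absence of eye malformation scored by brightfield in 120 hpf larvae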
Outline: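 5D wild-type embryos, pronase-dechorionated at 4 hpf; static exposure 6–120 hpf, 28C, dark; DMSO 0.64% final; 5uM trimethyltin chloride positive control. Binary eye-defect scoring at 120 hpf; dead embryos not scored.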

[10] = Tanguay_ZF_120hpf_JAW_legacy: (Legacy) Oregon State University Tanguay Lab 120 Hour Post-fertilization zebrafish Assay for Jaw Malformation (AID 2283638);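 for AC50: active means more embryos with jaw malformation than DMSO controls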
Outline: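 Tropical 5D wild-type embryos, dechorionated with pronase at 4 hpf, were placed singly per well at 6 hpf and statically exposed at 28C until 120 hpf (0.64% DMSO final). Jaw malformation scored as present/absent by brightfield microscopy at 120 hpf, analyzed relative to DMSO.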

[11] = Tanguay_ZF_120hpf_OTIC_legacy: (Legacy) Oregon State University Tanguay Lab 120 Hour Post-fertilization zebrafish Assay for Otic Vesicle Malformation (AID 2283639)
Outline: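 Brightfield scoring at 120 hpf, binary present/absent; DMSO negative control, 5uM trimethyltin chloride positive control. Static exposure at 28C, final DMSO 0.64% (vol/vol). Dead embryos not scored for malformation.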

[12] = Tanguay_ZF_120hpf_PE_legacy: (Legacy) Oregon State University Tanguay Lab 120 Hour Post-fertilization zebrafish Assay for Pericardial Edema (AID 2283640);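 for AC50: potency for increased incidence of pericardial edema versus DMSO baseline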
Outline: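 Tropical 5D wild-type zebrafish embryos were exposed statically to 120 hpf at 28C, sealed and foil-covered, in 0.64% DMSO final. Pericardial edema was scored present/absent by brightfield microscopy; dead embryos were not scored.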

[13] = Tanguay_ZF_120hpf_BRAI_legacy: (Legacy) Oregon State University Tanguay Lab 120 Hour Post-fertilization zebrafish Assay for Brain Malformation (AID 2283641)
Outline: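 Tropical 5D wild-type zebrafish embryos were exposed statically in sealed, foil-covered plates at 28C until 120 hpf, with 0.64% (vol/vol) final DMSO. Brain malformation was scored present/absent by brightfield microscopy, relative to DMSO baseline.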

[14] = ATG_XTT_Cytotoxicity: Cytotoxicity Assessment in the Attagene TRANS-FACTORIAL HepG2 Assay (AID 2283584)
Outline: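 HepG2 human liver cells, transiently transfected with multiple GAL4-UAS reporter units, were dosed and read at 24 h by XTT as cell number. Loss of signal was fitted relative to DMSO negative control baseline.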

[15] = molecular target: Cellular tumor antigen p53 (Homo sapiens) (UniProt P04637); assay: TOX21_p53_BLA_p2_ratio: Tox21 HCT-116 p53 Agonism Beta-lactamase Assay, Ratio, Phase 2 (AID 2283592)
Outline: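 Ratio endpoint: beta-lactamase cleavage of CCF4-AM, blue (460 nm) over green (530 nm). HCT116 reporter line; 16 h treatment, 37C; substrate 2 h RT.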

[16] = molecular target: Cellular tumor antigen p53 (Homo sapiens) (UniProt P04637); assay: TOX21_p53_BLA_p5_ratio: Tox21 HCT-116 p53 Agonism Beta-lactamase Assay, Ratio, Phase 5 (AID 2283599)
Outline: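 HCT-116 p53-bla cells (4000/well) plated 5 h, dosed with compound (217-fold DMSO dilution) for 16 h at 37 C; CCF4-AM substrate 2 h at room temperature. Activity is the 460/530 nm emission ratio (405 nm excitation), fitted in gain-of-signal direction versus DMSO.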

[17] = Tanguay_ZF_120hpf_SNOU_legacy: (Legacy) Oregon State University Tanguay Lab 120 Hour Post-fertilization zebrafish Assay for Snout Malformation (AID 2283637)
Outline: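 Binary brightfield scoring of snout malformation at 120 hpf. Dechorionated 5D wild-type embryos, one per well, static exposure from 6 hpf at 28C, sealed and dark; final DMSO 0.64% (vol/vol), DMSO as baseline; 5uM trimethyltin chloride positive control.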

[18] = Tanguay_ZF_120hpf_SOMI_legacy: (Legacy) Oregon State University Tanguay Lab 120 Hour Post-fertilization zebrafish Assay for Somite Malformation (AID 2283647)
Outline: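 Tropical 5D wild-type zebrafish embryos, dechorionated with pronase at 4 hpf, were placed singly at 6 hpf and statically exposed until 120 hpf at 28C in 0.64% DMSO. Somite malformation was scored present/absent by brightfield microscopy versus DMSO.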

[19] = molecular target: Cellular tumor antigen p53 (Homo sapiens) (UniProt P04637); assay: TOX21_p53_BLA_p3_ratio: Tox21 HCT-116 p53 Agonism Beta-lactamase Assay, Ratio, Phase 3 (AID 2283596)
Outline: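 Cells were seeded at 4000/well, rested 5 h at 37C, then dosed with DMSO compound solutions (217-fold dilution) for 16 h. CCF4-AM substrate was loaded for 2 h at room temperature, and the 460/530 nm emission ratio was fitted for gain of signal versus DMSO.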

[20] = TOX21_p53_BLA_p5_viability: Viability Assessment in the Tox21 HCT-116 p53 Agonism Beta-lactamase Assay, Phase 5 (AID 2283600)
Outline: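 Luciferase-coupled ATP quantitation of cells treated for 16 h (37C, 5% CO2) with test chemicals delivered in DMSO via a 217-fold dilution; 4000 cells/well; reagent incubated 30 min at room temperature before luminescence reading.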

Measured: AC50

Cellular tumor antigen p53 (Homo sapiens), sequence (P04637 whole entry, looked up): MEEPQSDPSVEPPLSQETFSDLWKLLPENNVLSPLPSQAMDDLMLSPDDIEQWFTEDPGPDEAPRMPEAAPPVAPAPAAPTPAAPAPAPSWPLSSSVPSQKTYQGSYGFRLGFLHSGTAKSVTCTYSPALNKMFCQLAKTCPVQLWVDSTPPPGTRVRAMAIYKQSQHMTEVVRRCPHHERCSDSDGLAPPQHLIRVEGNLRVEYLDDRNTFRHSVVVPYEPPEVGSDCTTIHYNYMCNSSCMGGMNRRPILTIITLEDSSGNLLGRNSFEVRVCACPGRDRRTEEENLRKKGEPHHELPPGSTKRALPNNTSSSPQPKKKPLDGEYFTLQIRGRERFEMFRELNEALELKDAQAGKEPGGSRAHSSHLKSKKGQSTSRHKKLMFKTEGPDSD

CC(C)CC(C)(O)C#CC(C)(O)CC(C)C (stereo not given)
inactive: [1] | [2] | [3] | [4] | [5] | [6] | [7] | [8] | [9] | [10] | [11] | [12] | [13]

Cc1ccc(S(=O)(=O)O)cc1C
inactive: [14] | [2] | [15] | [3] | [4] | [16] | [5] | [6] | [7] | [8] | [9] | [10] | [11] | [13]

O=P(OC(CCl)CCl)(OC(CCl)CCl)OC(CCl)CCl
active: [4] 53.8 µM | [7] 25.4 µM | [8] 35.3 µM | [9] 36.7 µM | [17] 25.9 µM | [10] 36.3 µM | [11] 34.7 µM | [12] 28.2 µM | [13] 31.7 µM | [18] 9.13 µM
inactive: [1] | [2] | [3] | [16] | [5] | [6]

CC(C)c1cccc(C(C)C)c1N1C(=O)c2ccc(O)cc2C1=O
inactive: [14] | [19] | [7] | [8] | [10] | [11] | [12] | [13]
active: [2] 66.7 µM | [3] 74.9 µM | [4] 68.4 µM | [16] 2.05 µM | [5] 69.5 µM | [6] 26.9 µM

CCOC(=O)CC(CC(=O)OCC)(OC(C)=O)C(=O)OCC
inactive: [1] | [15] | [3] | [7] | [8] | [9] | [17] | [10] | [11] | [12] | [13] | [18]

CC(C)CCO
inactive: [1] | [2] | [3] | [4] | [6] | [7] | [8] | [9] | [10] | [11] | [12] | [13]

Cc1ccc(C)c(O)c1
inactive: [1] | [15] | [3] | [16] | [5] | [7] | [8] | [9] | [10] | [11] | [12] | [13] | [18]

COc1ccc(/C=C/S(=O)(=O)NC(=O)c2ccc(C)cc2Cl)cc1
active: [15] 28 µM | [16] 29.5 µM | [5] 21.2 µM
inactive: [14] | [2] | [3] | [20] | [6] | [10] | [11] | [12] | [13] | [18]

COCCOc1cc2cc(C(=O)NC3CCN(C(C)C)CC3)n(CC(=O)Nc3ccc(Cl)cn3)c2cn1
inactive: [3] | [19] | [4] | [16] | [20] | [7] | [8] | [9] | [17] | [10] | [11] | [12] | [13]
active: [1] 59.3 µM

COCCOCCOCCOC
inactive: [1] | [15] | [4] | [16] | [7] | [9] | [17] | [10] | [12] | [13]

CCCN(C1CCN(C(=O)C2CCNCC2)CC1)[C@@H]1CCc2ccc(OC)cc2C1
inactive: [14] | [2] | [3] | [19] | [5] | [6] | [7] | [8] | [9] | [10] | [11] | [12] | [13]

O=c1[nH]c2ccc(S(=O)CCN3CCC(Cc4ccc(F)cc4)CC3)cc2o1 (stereo not given)
inactive: [1] | [15] | [3] | [4] | [16] | [5] | [6] | [7] | [8] | [9] | [17] | [10] | [11] | [12] | [13]

O=C(O)CC(O)C(=O)O (stereo not given)
inactive: [14] | [2] | [15] | [19] | [4] | [16] | [5] | [6] | [7] | [8] | [9] | [17] | [10] | [12] | [13] | [18]

CCCCC(CC)COC(=O)CCCCCCCCC(=O)OCC(CC)CCCC (stereo not given)
inactive: [14] | [2] | [15] | [3] | [20] | [7] | [8] | [9] | [10] | [11] | [12] | [13] | [18]

CC1(C)C(=O)N(Br)C(=O)N1Br
inactive: [1] | [19] | [4] | [16] | [5] | [7] | [8] | [9] | [17] | [10] | [12] | [13]

Cc1c(-c2cccnc2)c2ccccc2n1CCCCC(=O)O
active: [7] 51.2 µM
inactive: [1] | [15] | [19] | [16] | [5] | [6] | [8] | [9] | [10] | [11] | [12] | [13]

CC(C)=CCC/C(C)=C\CO
inactive: [1] | [2] | [3] | [4] | [5] | [6] | [7] | [9] | [10] | [11] | [12] | [13]

CCCC(=O)OCC
inactive: [1] | [3] | [7] | [8] | [9] | [10] | [11] | [12] | [13] | [18]
